# According to article PMC11062922 (Nature Chemical Biology, 2023):
# Like-named read-outs stand apart in the source and are kept apart here.
# How the values were obtained:
# Set-up in all cases: species or system human, MV4-11 + K-562 + COLO205 + SK-N-BE2 + OVCAR-8
# AURKA = details: read-out: apparent Kd, compound concentrations: 100 nM and 1000 nM (sheet 'Samples'), n = 1
# BCR = details: read-out: apparent Kd, compound concentrations: 100 nM and 1000 nM (sheet 'Samples'), n = 1
# CAMKK2 = details: read-out: apparent Kd, compound concentrations: 100 nM and 1000 nM (sheet 'Samples'), n = 1
# CDK16 = details: read-out: apparent Kd, compound concentrations: 100 nM and 1000 nM (sheet 'Samples'), n = 1
# CHEK1 = details: read-out: apparent Kd, compound concentrations: 100 nM and 1000 nM (sheet 'Samples'), n = 1
# MAPK9 = details: read-out: apparent Kd, compound concentrations: 100 nM and 1000 nM (sheet 'Samples'), n = 1
# MARK3 = details: read-out: apparent Kd, compound concentrations: 100 nM and 1000 nM (sheet 'Samples'), n = 1
# PIP4K2C = details: read-out: apparent Kd, compound concentrations: 100 nM and 1000 nM (sheet 'Samples'), n = 1
# PRKAG2 = details: read-out: apparent Kd, compound concentrations: 100 nM and 1000 nM (sheet 'Samples'), n = 1
# RPS6KA4 = details: read-out: apparent Kd, compound concentrations: 100 nM and 1000 nM (sheet 'Samples'), n = 1
# STK4 = details: read-out: apparent Kd, compound concentrations: 100 nM and 1000 nM (sheet 'Samples'), n = 1
# TNK1 = details: read-out: apparent Kd, compound concentrations: 100 nM and 1000 nM (sheet 'Samples'), n = 1
# PRKACA = details: read-out: apparent Kd, compound concentrations: 100 nM and 1000 nM (sheet 'Samples'), n = 1
# PRKACB = details: read-out: apparent Kd, compound concentrations: 100 nM and 1000 nM (sheet 'Samples'), n = 1
# EPHA4 = details: read-out: apparent Kd, compound concentrations: 100 nM and 1000 nM (sheet 'Samples'), n = 1
# EPHA5 = details: read-out: apparent Kd, compound concentrations: 100 nM and 1000 nM (sheet 'Samples'), n = 1
# EPHB2 = details: read-out: apparent Kd, compound concentrations: 100 nM and 1000 nM (sheet 'Samples'), n = 1
# EPHB4 = details: read-out: apparent Kd, compound concentrations: 100 nM and 1000 nM (sheet 'Samples'), n = 1
# ATM = details: read-out: apparent Kd; compound concentrations: 100 nM and 1000 nM (sheet 'Samples'), CATDS: 1.5157721070637E-2; n = 1
# CSNK1D = details: read-out: apparent Kd; compound concentrations: 100 nM and 1000 nM (sheet 'Samples'), CATDS: 5.3650887558765398E-3; n = 1
structure (smiles),measurement,setting,value
COc1ccc(Nc2ncc(C#N)c(Nc3ccccc3C(N)=O)n2)cc1N1CCN(C)CC1.Cl [GSK1558669A],potency estimated from few doses,AURKA; CATDS: 3.9666626948294099E-2,12 nM
same,potency estimated from few doses,BCR; CATDS: 1.27803345453226E-2,96.9 nM
same,potency estimated from few doses,CAMKK2; CATDS: 6.1789819356504504E-3,1430 nM
same,potency estimated from few doses,CDK16; CATDS: 6.29330119004379E-3,1270 nM
same,potency estimated from few doses,CHEK1; CATDS: 1.1194862883684801E-2,137 nM
same,potency estimated from few doses,MAPK9; CATDS: 7.8754696697006001E-3,427 nM
same,potency estimated from few doses,MARK3; CATDS: 1.02819135302623E-2,174 nM
same,potency estimated from few doses,PIP4K2C; CATDS: 5.8169442722308101E-3,2240 nM
same,potency estimated from few doses,PRKAG2; CATDS: 1.3647831185805001E-2,82.8 nM
same,potency estimated from few doses,RPS6KA4; CATDS: 8.4346807860121598E-3,330 nM
same,potency estimated from few doses,STK4; CATDS: 6.7227641521754398E-3,872 nM
same,potency estimated from few doses,TNK1; CATDS: 3.9834731570335402E-2,11.9 nM
CCn1c(-c2nonc2N)nc2c(C#CC(C)(C)O)nc(OC[C@@H](N)c3ccccc3)cc21 [GSK938890A],potency estimated from few doses,PRKACA; CATDS: 0.21319960399835,22.6 nM
same,potency estimated from few doses,PRKACB; CATDS: 0.177486762785802,30.8 nM
O=C1N=C(NCCc2ccc(Cl)cc2)S/C1=C\c1ccc2ncccc2c1 [RO4498479-000],potency estimated from few doses,AURKA; CATDS: 1.0602350822893101E-2,486 nM
same,potency estimated from few doses,BCR; CATDS: 1.6408594866795901E-2,215 nM
same,potency estimated from few doses,CAMKK2; CATDS: 9.9016852028132405E-3,568 nM
same,potency estimated from few doses,CHEK1; CATDS: 7.8682297996918397E-3,1070 nM
same,potency estimated from few doses,EPHA4; CATDS: 1.4543255052935199E-2,263 nM
same,potency estimated from few doses,EPHA5; CATDS: 2.0414571032165901E-2,153 nM
same,potency estimated from few doses,EPHB2; CATDS: 1.7636169639023699E-2,191 nM
same,potency estimated from few doses,EPHB4; CATDS: 2.15431657098582E-2,141 nM
same,potency estimated from few doses,MARK3; CATDS: 8.4864305198955707E-3,848 nM
same,potency estimated from few doses,PIP4K2C; CATDS: 8.2219500153899797E-3,930 nM
same,potency estimated from few doses,PRKACA; CATDS: 8.4640851007318392E-3,854 nM
same,potency estimated from few doses,PRKACB; CATDS: 9.3487346254019794E-3,654 nM
same,potency estimated from few doses,PRKAG2; CATDS: 1.04447346657642E-2,503 nM
same,potency estimated from few doses,RPS6KA4; CATDS: 7.6189107816006501E-3,1190 nM
same,potency estimated from few doses,TNK1; CATDS: 1.8006750719606699E-2,185 nM
Cn1ncc2c(N)ncnc21 [SKF-18267],potency estimated from few doses,ATM,152 nM
same,potency estimated from few doses,AURKA; CATDS: 5.9187216005476898E-3,594 nM
same,potency estimated from few doses,BCR; CATDS: 5.2917709527679404E-3,729 nM
same,potency estimated from few doses,CAMKK2; CATDS: 4.5998229458051997E-3,967 nM
same,potency estimated from few doses,CDK16; CATDS: 4.4691246534882996E-3,1030 nM
same,potency estimated from few doses,CHEK1; CATDS: 3.5654135420005399E-3,1830 nM
same,potency estimated from few doses,CSNK1D,710 nM
same,potency estimated from few doses,EPHA4; CATDS: 3.9748200426908999E-3,1360 nM
same,potency estimated from few doses,EPHA5; CATDS: 5.0507447831964402E-3,798 nM
same,potency estimated from few doses,EPHB2; CATDS: 4.50420726302921E-3,1010 nM
same,potency estimated from few doses,EPHB4; CATDS: 5.4338505062104699E-3,694 nM
same,potency estimated from few doses,MAPK9; CATDS: 4.8352586021379899E-3,871 nM
same,potency estimated from few doses,MARK3; CATDS: 3.4367127016050499E-3,2060 nM
same,potency estimated from few doses,PRKACA; CATDS: 3.8266361716822101E-3,1500 nM
same,potency estimated from few doses,PRKACB; CATDS: 4.8946075790836903E-3,850 nM
same,potency estimated from few doses,PRKAG2; CATDS: 6.26452346247391E-3,539 nM
same,potency estimated from few doses,RPS6KA4; CATDS: 4.17505153349991E-3,1200 nM
same,potency estimated from few doses,STK4; CATDS: 4.4233826553232904E-3,1050 nM
same,potency estimated from few doses,TNK1; CATDS: 5.3510619534007497E-3,714 nM
